# Shown are actives, neighbours in structure and some others; about 19% of the full set was active somewhere.
# TDP1 cell noCPT: qHTS for Inhibitors of human tyrosyl-DNA phosphodiesterase 1 (TDP1): qHTS in cells in absence of CPT; Potency, µM (highest dose often 46.2 µM), usual class: inhibitors; DT40 Tdp1-/- hTDP1 cells, no CPT, ATP luminescence, 48 h; 420,000 compounds, 15% hits; note: nearly all actives have a fitted effect of over 55% in size
#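 Readout: luminescence from CellTiter-Glo after 30 min in the dark at RT. Cells: DT40 Tdp1-/- with stable hTDP1, 400/well. Exposure: compounds alone, ≥48 hr, 37 °C.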
# IL1B secr inh: inhibitors of inflammasome signaling (IL-1 beta secretion); THP-1 LPS/ATP IL-1B secretion, AlphaLISA, 16 h; hits give low values; 360,000 compounds, 4.7% hits; activity change, % at 57.5 µM; in the data active = activity change below about -50%; inconclusive = mostly about -30% to -49%
#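 Secreted IL-1B measured by AlphaLISA bead assay after 16 h compound exposure of THP-1 cells; compounds (final up to 57.5 uM) added 1 h before LPS (250 ng/mL) and ATP (1.25 mM) stimulation; lower signal means less secretion.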
# HT1080-NT tox: kills 2HG-producing HT-1080-NT fibrosarcoma cells; Potency, µM (doses to about 46.1 µM), usual class: cytotoxic; AID 686970; 360,000 compounds, 1.6% hits; HT-1080-NT fibrosarcoma viability, CellTiter-Glo ATP luminescence, 48 h;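 note: NT is the 2HG producing partner of a matched IDH1 knockdown line; nearly all actives have a fitted effect of over 55% in size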
#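 Viability by CellTiter-Glo luminescence after 48 h compound exposure at 37C of HT-1080-NT cells (750/well, RPMI, 5% FBS). % activity scaled between DMSO wells and medium-only wells, then curve-fitted and categorized by curve class.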
# DT40 TDP1 CPT: growth inhibition of DT40 Tdp1-/-;hTDP1 cells with camptothecin (screen for TDP1 inhibitors); chicken DT40 Tdp1-/-;hTDP1 cells + 20 nM CPT, ATP luminescence, 48 h; Potency, µM (titrated, usually from 46.2 µM), hits mostly inhibitors; 420,000 compounds, 12% hits; AID 686979; note: nearly all actives have a fitted effect of over 55% in size
#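 Chicken DT40 Tdp1-/- cells complemented with human TDP1, 400 cells/well, exposed to compounds plus 20 nM camptothecin for at least 48 h at 37 C; viability read as ATP content by CellTiter-Glo luminescence.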
# HT1080 IDH1KD tx: kills HT-1080 cells with IDH1 knockdown | 360,000 compounds, 2% hits | HT-1080 IDH1 knockdown viability, ATP luminescence, 48 h | Potency, µM (highest dose often 46.1 µM), hits mostly cytotoxic
#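 CellTiter-Glo luminescence after 48 h compound exposure at 37 degrees C of IDH1-knockdown HT-1080 cells in 5% FBS RPMI. %Activity scaled between DMSO wells and cell-free media wells, with curves fitted and assigned curve classes.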
# Numbers stand for hits; – = inactive; ? = inconclusive; · = no result shown; [ ] = remark or other dose. Unless noted, calls come from the whole dose curve; as a rule, active = well fitted curve in the direction sought with a large enough effect; inconclusive = small, poorly fitted or top-dose-only effect, or another doubt; inactive = no such curve, though single readings can be large; an effect the other way counts as inactive or inconclusive.
SMILES,TDP1 cell noCPT,IL1B secr inh,HT1080-NT tox,DT40 TDP1 CPT,HT1080 IDH1KD tx
CC(=O)c1ccc(NC(=O)CSc2nc(N3CCOCC3)nc(N3CCOCC3)n2)cc1,–,–,–,–,–
O=S(=O)(Cc1cc(Cl)nc(-c2ccncc2)n1)c1ccccc1,?,-97,23µM,?,?
CC(C)Nc1nc(Nc2ccc(C#N)cc2)c2sccc2n1,26µM,–,–,15µM,–
Cc1ccc(NS(=O)(=O)c2cc(C(=O)NCCSC3CCCCC3)ccc2C)cc1,?,-57,?,?,?
CSC1(SC2=NCCN2)SC2(NCCN2)S1,13µM,?,–,10µM,?
CN(C)S(=O)(=O)c1ccc(C(=O)OCC(=O)Nc2ccc3c(c2)OCO3)cc1,–,–,–[9.24 µM],–,–
N#Cc1nc(N2CCOCC2)nc(N2CCOCC2)n1,26µM,–,–,18µM,–
O=C(NCCNc1ccc([N+](=O)[O-])cc1C(F)(F)F)c1ccccc1,?,–,–,?,–
Cc1onc(-c2ccccc2)c1-c1ccnn1C(=O)NC(C)C,?,-60,–,–,–
O=C(Nc1ccc(NC(=O)c2cccc([N+](=O)[O-])c2)cc1)c1cccc([N+](=O)[O-])c1,–,–,–,–,–
O=c1cc(CN2CCN(Cc3ccccc3)CC2)c2cc(Cl)ccc2o1,–,–,–,–,–
Cc1[nH]c2ccccc2c1C(C#N)(C#N)C1C(=O)c2ccccc2C1=O,2.1µM,–,18µM,2.1µM,26µM
CN(C)C(=O)CSc1nnc(-c2cc(-c3cccs3)nc3ccccc23)o1,18µM,-60,–,–,–
CC(C)c1ccc(N(CC(=O)NCCCN2CCOCC2)S(=O)(=O)c2ccccc2)cc1,26µM,–,–,18µM,–
Cc1ccc(/C=c2/sc3nnc(-c4ccccc4Cl)n3c2=O)o1,12µM,–,–,?,–
CC(C)CN1CCC2(CC1)CCN(C(=O)c1cccn1C)CC2,–,·,·,–,·
COCCNc1ccc(-c2nc(-c3ccccn3)no2)cc1[N+](=O)[O-],–,·,·,–,·
Nc1c(NCCN2CCCCC2)c2ccccc2oc1=O,16µM,–,–,15µM,–
CC(C)(C)c1ccc(OCCCn2ccnc2)cc1,?,-68.3,–,–,–
CCCCc1c(CCC)c(=N)c2ccccc2n1C,5.17µM,-77.4,–,23.1µM,20.6µM
Cc1cccc(NC(=O)CNC(=O)Cn2cc(C(F)(F)F)cc(Cl)c2=O)c1C,–,–,–,–,–
COc1ccccc1OCCNC(=O)c1cc(C2CC2)nc2c1cnn2C(C)C,?,–,–,?,–
COc1cc(/C=C(/C#N)c2ccc(C)cc2)ccc1Oc1ccc([N+](=O)[O-])cn1,?,-69.3,–,?,–
Cc1cccc(C(=O)NNC(=O)c2ccccc2[N+](=O)[O-])c1,–,–,–,–,–
Cc1cc(-n2c(C)cc(C(=O)CSc3ncnc4ccccc34)c2C)no1,1.2µM,–,–,1.8µM,?
SMILES,TDP1 cell noCPT,IL1B secr inh,HT1080-NT tox,DT40 TDP1 CPT,HT1080 IDH1KD tx
O=C(COC(=O)c1cccc(S(=O)(=O)N2CCCC2)c1)Nc1cccc(Br)c1,–,–,–,–,–
CN(C)c1ccc(C(C(=O)NC2CCCCC2)N(Cc2ccco2)C(=O)c2snc(C(N)=O)c2N)cc1 (centres undefined),9.2µM,-72,–,?,–
COc1ccc(-c2csc3nc(-c4ccc(C)cc4)oc(=O)c23)cc1OC,10µM,–,–,9.2µM,–
COc1cc(=O)n2c(c1C(=O)NC(C)c1ccco1)CCN(C(=O)c1ccccc1SC)CC2 (centres undefined),–,·,·,–,·
CCOC(=O)CC(NC(=O)Cc1ccc(F)cc1)c1ccccc1Cl (centres undefined),?,–,–,–,–
COc1ccc(Cc2nc3ccc(C(=O)N(C)CCCN4CCOCC4)cc3o2)cc1,–,–,–,–,–
O=S(=O)(Nc1cc(Cl)ccc1-n1cncn1)c1ccc(F)cc1,?,–,–,?,–
O=C(NN=C1c2ccccc2-c2ccccc21)c1ccccn1,?,–,?,?,?
CCOc1ccc(CCNC(=O)C2CCCN(c3nnc(C)c4c(C)n(-c5ccccc5)nc34)C2)cc1 (centres undefined),?,·,·,21µM,·
CCc1ccccc1N1C(=O)N(Cc2cc(=O)n3ccccc3n2)c2ccccc2S1(=O)=O,18µM,·,·,23µM,·
CCN(C(=O)CCNC(=O)Cn1cnc2ccccc2c1=O)c1cc(OC)ccc1OC,–,·,·,–,·
CCOc1ccc(NC(=S)N2CCC(C(=O)c3ccc(F)cc3)CC2)cc1,?,?,–,?,–
Cc1ccc2nc(N(CCCN(C)C)C(=O)COc3ccc(Cl)cc3)sc2c1,21µM,–,–,?,–
COc1cc(NC(=O)Nc2cccc(-c3noc(C)n3)c2)cc(OC)c1OC,23µM,·,·,?,·
CN1CCN(S(=O)(=O)c2cccc(C(=O)NC3(C)CCS(=O)(=O)C3)c2)CC1 (centres undefined),–,–,–,–,–
Cc1ccc(S(=O)(=O)Nc2cc(S(=O)(=O)N3CCOCC3)ccc2NCC2CCCO2)cc1 (centres undefined),–,–,–,–,–
Nc1[nH]n2c(=O)c3c(nc2c1N=Nc1ccccc1)CCCC3,18.4µM,–,–,?,–
CCCC(=O)Nc1nn(CC(C)C)c2nc3cc(C)ccc3cc12,–,–,–,–,–
